# The supplement of paper PMC11417369
# ± gives the standard deviation of the averaged measurements. Whole data set: some 25,000 sequences, median “ln(normalized median fluorescence intensity)” near 8.9, cut for the highest 2% near 10. The list comes from a sample in which the highest values are over-represented; it also holds similar and randomly drawn sequences.
# Tested on: PfAP2-LT AP2 domain (GST-tagged)
# Assay: gcPBM binding intensity (ln(normalized median fluorescence intensity)); higher = stronger DNA binding
# Procedure, shortened: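 Binding intensity values are the highest Masliner-normalised natural-log median intensity among replicate spots of either probe orientation. The binding step lasted 1 h in 1× PBS with 1% milk, 0.2 mg/ml BSA, 0.5% salmon testes DNA and 0.03% Triton X-100, using GST-tagged P. falciparum DNA-binding domains expressed in E. coli on an Agilent 4 × 180k array of primer-extended double-stranded 36-bp intergenic genomic probes plus negative controls. Alexa488 anti-GST antibody and a 488 nm scan detected bound protein.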
row,Sequence,gcPBM binding intensity (ln)
1,AAAAAAAAAAAACACACACACACATTCAATATAAAA [CACACA_site40],9.76 ± 0.28
2,GTTTTTTTTTTTTTGGTGCGTCATTTTCAAAAGAAG [GTGCAC_site9745],8.57 ± 0.41
3,TCTTTTTCTTGACGAGTGCAAAAATTGTGTTTGAAA,8.48 ± 0.35
4,AAAAAAAAAAAAAACACACAAACAAATGAATAAATA [CACACA_site3300],8.99 ± 0.54
5,GTGTAATGCTTATCGGTGCATATATATATATATATA,10.13 ± 0.021
6,TTTAGAGAAGTCAAGTGTACATATAAAATAATTCAC [XGTACX_site4997],8.65 ± 0.35
7,TAGAATAATCCTTACACACACACACCCACGAATAAA [CACACA_site483],10.1 ± 0.2
8,TATTTATTAAGACACACACACACACGCACAAAATAA [CACACA_site6254],10.3 ± 0.33
9,AATTAATAACAAAATAAACACACATATATAAATACA [CACACA_site8456],9.03 ± 0.38
10,ATATATAAAAAAGCTAGTACACAAAAATATATAATG [XGTACX_site3001],8.95 ± 0.54
11,AAGATATGTACTAATACACACACATATATATATATA [CACACA_site8249],9.86 ± 0.14
12,AAAGTATTCTTTACACGTACATATATATAAATATAA [XGTACX_site7557],8.59 ± 0.33
13,TATATATATATATATACACACACACTAATAAAAAAA [CACACA_site8426],9.65 ± 0.057
14,TAATTATATAAATACACACACATACACCCAAATAAA [CACACA_site5819],9.8 ± 0.2
15,AAAAAAATATATATATATATATATATATATATATAT [TGCATGCA_negctrl_site7],9.605 ± 0.064
16,TATGTTTTTACGTGTGTGCACTTTGTAGAGATAAGT,9.06 ± 0.38
17,TTTTGAAGCTTTAAAACATATATATATATATATATA [CACACA_negctrl_site184],9.75 ± 0.41
18,TTGGTCTTTTAAAAAAGTACAAAAAAAAAAAAAAAA [XGTACX_site1665],8.08 ± 0.55
19,ACACATATATATATATATATATATATATATATATAT [CACACA_negctrl_site1766],9.935 ± 0.035

row,Sequence,gcPBM binding intensity (ln)
1,GACACCCATAAATATACACACGCACAACACAAAATA [CACACA_site8944],9.46 ± 0.38
2,GTTATTGAAAAAATAGTGCAATATAACAAAGTAAAA,8.85 ± 0.48
3,TATACAGGAATATTTTTACACACTAATAATTATAAA [CACACA_site8477],8.73 ± 0.5
4,TATATATATATACCAACACACATACATATATATATA [CACACA_site8530],9.38 ± 0.14
5,AAAAAAAAAAAAAACACACACACAATAGTATATAAA [CACACA_site957],9.55 ± 0.43
6,TTTTTAAAAAAGATAAGCGAAAGAATTAATTTTTAA [GTGCAC_negctrl_site197],8.13 ± 0.52
7,TATGCACGCGAACACACACACACAACTAAAAAATAA [CACACA_site7251],9.79 ± 0.37
8,AGTAAAAGAAAGCACACACACATGTATTTATGTATG [CACACA_site5998],9.71 ± 0.42
9,TCTTATCCATATATTACACACTATATATAGAAATTA [CACACA_site291],8.66 ± 0.39
10,AAAAAAAAAAGACACACACACACACGGACACATACA [CACACA_site7363],10.3 ± 0.13
11,ATATTCTGATTTTAGATGCACTTCGTTAACAAAATA [GTGCAC_site9958],8.49 ± 0.35
12,CACGCATACAGACACACACACACACGGATATAAATA [CACACA_site6445],10.2 ± 0.4
13,GTTAATTATTAAATTTGTACTCATATATATTATATA [XGTACX_site6862],8.71 ± 0.53
14,AAGAAAATAAAATAAAAAAAAAAATAAAAAAAATAA [TGCATGCA_negctrl_site516],8.37 ± 0.74
15,AAAAAAAAAAAAAAAAAAAAAAAAATATATATATAT [CACACA_negctrl_site436],9.25 ± 0.27
16,CTGAGGAAGCTAATTACACACATGCATATTTTTTTT [CACACA_site2177],9.08 ± 0.28
17,AACAAAAAAACAAACACACACACACCCATATATATA [CACACA_site3652],10.03 ± 0.042
18,CAAGGACAATTTACAAACATAATATATGTATATATA [TGCATGCA_negctrl_site5],8.66 ± 0.55
19,AAAAAATTATTAATTTGTACATAAATAACCAAAAAA [XGTACX_site2488],8.49 ± 0.52

row,Sequence,gcPBM binding intensity (ln)
1,TTATATATAAATGTGTGTACTTATAAAATAATCATT [XGTACX_site5370],8.78 ± 0.43
2,AAAAAAAAAAAACATACACACATACATACCTATATA [CACACA_site6575],9.33 ± 0.3
3,AAAAAAAACATACATACACACACATAAATATATATA [CACACA_site8864],9.72 ± 0.23
4,TATTAATTATATTTATGTACATAATCATATTATTAT [XGTACX_site7938],8.94 ± 0.44
5,TCCTGTTGAGAATGGCGTACATATAAATATTATATA [XGTACX_site1841],8.55 ± 0.42
6,TATAATATTCTATATGCATGTACACCATTCTTTATT [TGCATGCA_site688],9.15 ± 0.45
7,AAAAAAATTAATATGTCAGCACATATATACATACAT [GTGCAC_negctrl_site110],8.88 ± 0.41
8,GTATAATATGAACACACACACACACGCAAAAAAAAA [CACACA_site7036],10.19 ± 0.064
9,CTAAAATACGAACACACACACACATATAAATAAATA [CACACA_site7872],10.2 ± 0.33
10,TATACACATATATAAACACACAAAAAAAAAAAAAAA [CACACA_site7041],8.88 ± 0.49
11,ATTATAGACACGCGCACACACAACAAAAAAAAAAAA [CACACA_site9180],9.73 ± 0.61
12,CATATAAAAAGACACACACACACATATATATATATA [CACACA_site940],9.92 ± 0.31
13,TGAACACCCACAAATACACACAAAAAAAATAAATAA [CACACA_site248],9.28 ± 0.51
14,AATTTGAAATATGTGGTGCAGTTATATAATATGTTT [GTGCAC_site9885],8.87 ± 0.41
15,AATAAATAAATACATCTCAGTATATAAACAAACAAA [CACACA_negctrl_site1604],8.89 ± 0.51
16,TATTAATACAGACACACACACACACCCAATAAAATA [CACACA_site243],10.29 ± 0.05
17,CTAGCAAATACATACACACACACACCCATACATATA [CACACA_site3496],9.95 ± 0.18
18,AACATACACATATACACACACACATATATACCTATA [CACACA_site6643],10 ± 0.31
19,TACATATATATATACACACATACATATATATACGCA [CACACA_site792],9.11 ± 0.28
